Experimental data as given in PubChem BioAssay AID1745848 (National Center for Advancing Translational Sciences (NCATS), 2022).
Several values for one entry are separate records, joined by “and”; a condition that tells them apart may be missing. Equal values may be shown once. The whole screen tested about 2,100 compounds, of which about 940 (45%) were called active. Roughly 48% stayed inconclusive and do not appear here. So high a share suggests a set chosen from earlier hits. The list shows a part of the results. Values without a mark were called inactive. Calls follow the shape of the dose curve; as a rule, active = well fitted inhibition curve with a large enough effect; inconclusive = small, poorly fitted or top-dose-only effect; inactive = no such curve, though single readings can be large or run the other way.

assay: Confirmatory qHTS for Inhibitors of ATXN expression; conditions: ATXN2-luciferase reporter cells, luminescence, 24 h; series mostly up to 11.5 µM; activity change, negative = inhibition: at the top concentration; also: nearly all actives have a fitted effect of over 65% in size;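 as to activity change, negative = inhibition: 0% = DMSO vehicle wells and -100% = medium-only wells without cells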
Outline: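 A titration, incubated 24 h with reporter cells expressing ATXN2-luciferase. Luminescence (SteadyGlo) gives ATXN2 expression, multiplexed GF-AFC fluorescence gives viability; normalised to DMSO and medium-only wells.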
Potency is read from the fitted curve at half-maximal effect.

Row | SMILES | Potency | activity change, negative = inhibition
1 | CCCCC(=O)NC(c1ccc(Cl)cc1Cl)c1ccc2cccnc2c1O (stereo not given) | 0.708 µM (active) | 
2 | CC[n+]1c(/C=C/c2c[nH]c3ccccc23)ccc2cc(C)ccc21 | 7.94 µM (active) | 
3 | Cc1c(C(=O)N2CCN(c3ccc(F)cc3)CC2)sc2ncnc(N3CCN(c4ccccn4)CC3)c12 | 2.82 µM (active) | 
4 | CN(CC(=O)NCc1ccc(F)cc1)CC(=O)Nc1ccc(Cl)c(C(F)(F)F)c1 | 25.1 µM (active) | 
5 | COC(=O)C(Cc1ccc(O)cc1)NC(=O)C(C)Oc1ccccc1 (stereo not given) |  | -11.3% [at 57.5 µM]
6 | O=C(N/N=C/c1cc(Cl)ccc1O)c1ccncc1 | 3.16 µM (active) | 
7 | C[n+]1c2cc(N)ccc2cc2ccc(N)cc21 | 4.47 µM (active) and 3.55 µM (active) | 
8 | CS/C(=C\[N+](=O)[O-])Nc1ccc(OC(F)(F)F)cc1 | 11.2 µM (active) | 
9 | CC(C)n1c(NCc2cc(Cl)ccc2O)nc2ccccc21 |  | -14.6%
10 | CCN1CCN(c2ccc(S(=O)(=O)N3CCCCC3)cc2NC(=O)/C=C/c2ccc([N+](=O)[O-])cc2)CC1 | 2 µM (active) | 
11 | NC(=O)c1c(NC(=O)c2ccc(S(=O)(=O)N3CCOCC3)cc2)sc2c1CCCCC2 |  | -23.6%
12 | CN(C)CCNC(=O)c1cccc2[nH]c(-c3ccncc3)nc12 | 2.82 µM (active) | 
13 | Cc1ccc(/C=C2\SC(=S)N(CCCC(=O)NC3CCCC3)C2=O)cc1 | 1.41 µM (active) | 
14 | O=C(CCN1C(=O)C2CC=CCC2C1=O)Nc1nc(-c2ccc(F)c(F)c2)cs1 (stereo not given) |  | -4.12% [at 57.5 µM]
15 | COc1cccc2c1C1COC3C4CC(C(=O)O)C(C(C2)N13)N4C (stereo not given) | 10 µM (active) | 
16 | Cc1ccc2nc(N(CCCN(C)C)C(=O)c3ccc(S(=O)(=O)N4CCCCCC4)cc3)sc2c1 | 3.16 µM (active) | 
17 | CSc1cccc(NC(=O)c2ccc(CN3CCc4ccccc4C3)cc2)c1 | 4.47 µM (active) | 
18 | COc1cccc(-c2ccc(NC(=O)C3CCCN(Cc4cnn(C(C)C)c4)C3)cc2)c1 (stereo not given) | 3.16 µM (active) | 
19 | Oc1c(C(c2ccccn2)N2CCCCC2)cc(Cl)c2cccnc12 (stereo not given) | 15.8 µM (active) | 
20 | c1ccc(CN=C(NCc2ccccc2)NCc2ccccc2)cc1 | 28.2 µM (active) | 
21 | CC(C)CC(=NNC(=O)c1ccncc1)c1cc(Cl)ccc1O | 0.708 µM (active) | 
22 | Cc1cc(C)c(C(O)c2ncc(-c3cccc4ccccc34)[nH]2)c(C)c1 (stereo not given) |  | -15.3%
23 | O=C(Oc1c(CN2CCOCC2)cc(Cl)c2cccnc12)c1cccs1 | 11.2 µM (active) | 
24 | CCn1c2ccccc2c2cc(NC(=O)COC(=O)Cc3cn4ccsc4n3)ccc21 | 1.26 µM (active) | 
25 | Cc1cccc(OCC(=O)NCC(=O)N/N=C/c2cc(Br)cc(Br)c2O)c1 | 8.91 µM (active) | 
26 | CCc1ccc(N2CC(C(=O)N/N=C/c3cc([N+](=O)[O-])ccc3O)CC2=O)cc1 (stereo not given) | 25.1 µM (active) | 
27 | Cc1cc(N/N=C/c2ccc(O)cc2O)nc(-n2nc(C)cc2C)n1 | 5.01 µM (active) | 
28 | CCN1CCN(C(c2ccc(C(F)(F)F)cc2)c2ccc3cccnc3c2O)CC1 (stereo not given) | 3.55 µM (active) | 

Row | SMILES | Potency | activity change, negative = inhibition
29 | O=c1c2ccc(Cl)cc2nc(-c2cccc(C(F)(F)F)c2)n1O | 2.51 µM (active) | 
30 | NC(=O)c1cc([N+](=O)[O-])ccc1NCc1ccc(N)cc1 | 4.47 µM (active) | 
31 | CC(=O)NC(c1ccc(C(C)C)cc1)c1ccc2cccnc2c1O (stereo not given) | 0.631 µM (active) | 
32 | O=C(N/N=C/c1c(O)n(Cc2ccccc2)c(=O)c2ccccc12)c1cccnc1 | 15.8 µM (active) | 
33 | COc1ccc(C(=O)N/N=C/c2cc(Br)ccc2O)cc1OC | 3.16 µM (active) | 
34 | COc1cc(NC(=O)N2CCc3nc(Nc4cc(Cl)cc(Cl)c4)ncc3C2)cc(OC)c1OC | 3.98 µM (active) | 
35 | CO[C@@]12[C@@H]3N[C@@H]3CN1C1=C(C(=O)C(N)=C(C)C1=O)[C@@H]2COC(N)=O |  | 6.61%
36 | Cc1c(C(=O)NCc2ccc(Cl)c(Cl)c2)sc(=O)n1Cc1ccc(S(C)(=O)=O)cc1 |  | -22.8%
37 | COc1ccccc1N1CCN(c2ccnc3cc(Cl)ccc23)CC1 | 12.6 µM (active) | 
38 | O=C(CCCN1C(=O)/C(=C/c2ccccc2Cl)SC1=S)NNC(=O)c1ccc(Cl)cc1 | 3.55 µM (active) | 
39 | Cc1ccc2nc(NNC(=O)c3ccc(S(=O)(=O)N4CCc5ccccc5C4)cc3)sc2c1 | 2.51 µM (active) | 
40 | Cc1cc(C)cc(NC(=O)c2ccc([N+](=O)[O-])o2)c1 | 2.82 µM (active) | 
41 | CC(C)C1Cc2c(sc3[nH]c(=S)n(Cc4ccccc4)c(=O)c23)CO1 (stereo not given) | 12.6 µM (active) | 
42 | O=C(COc1ccccc1)NCC(=O)N/N=C/c1ccc(O)cc1O | 15.8 µM (active) | 
43 | Cn1c(-[n+]2c(-c3ccccc3)cc(-c3ccccc3)cc2-c2ccccc2)nc2c([N+](=O)[O-])cccc21 |  | -13.5%
44 | Cn1c(=O)c2c(nc(SCCN3CCOCC3)n2Cc2cccc3ccccc23)n(C)c1=O |  | -12.7%
45 | Cc1cc(OCc2nc(N)nc(N)c2-c2ccc(Cl)c(Cl)c2)ccc1[N+](=O)[O-] | 2.51 µM (active) | 
46 | S=C(NCCCN1CCOCC1)N1CCN(c2nc(-c3ccccc3)cs2)CC1 | 11.2 µM (active) | 
47 | COc1cc(C(=O)NC(=S)NNC(=O)c2cnccn2)cc(OC)c1OC | 12.6 µM (active) | 
48 | COc1ccccc1N(CC(=O)N/N=C(\C)c1ccccc1O)S(=O)(=O)c1ccc(C)cc1 | 15.8 µM (active) | 
49 | CC1CCN(Cc2c(C(=O)N/N=C/c3ccccc3O)nnn2-c2nonc2N)CC1 | 1.78 µM (active) | 
50 | NC(Cc1ccccc1)c1csc(Nc2ccc(C(F)(F)F)cn2)n1 (stereo not given) | 31.6 µM (active) | 
51 | Cc1csc2ncnc(NC3CCN(Cc4ccccc4)CC3)c12 | 0.794 µM (active) | 
52 | Cc1cc(C)c2nc(NNC(=O)c3ccc(S(=O)(=O)N4CC(C)CC(C)C4)cc3)sc2c1 (stereo not given) | 3.55 µM (active) | 
53 | O=C(COc1nsnc1N1CCOCC1)N/N=C/c1ccccc1O | 14.1 µM (active) | 
54 | O=C(N/N=C/c1cc(Br)cc(Br)c1O)c1cccc(N2CCCC2=O)c1 | 2 µM (active) | 
55 | O=C(CSCC(=O)Nc1ccccc1)N/N=C/c1c(O)ccc2ccccc12 | 0.708 µM (active) | 
